Experiment [1] in a line: qHTS assay to identify small molecule HDAC inhibitors (AID 1259364).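 Also: wild-type HCT-116 cells with endogenous class I/II HDAC activity; top concentration of the series differs between compounds; nearly all actives have a fitted effect of over 45% in size.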 Put shortly:
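Cells (HCT-116, wild type) are seeded at 1,500 per well, incubated overnight, treated with compound in DMSO for 2 hr, then developed with HDAC-Glo I/II reagent for 30 min at room temperature.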

Experiment [2] can be described thus: qHTS assay to identify small molecule HDAC inhibitors - cell viability counter screen (AID 1259365). Also: series mostly up to about 92 µM; nearly all actives have a fitted effect of over 50% in size. An outline of the steps:
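HCT-116 (wild type), 1,500 cells/well, overnight 37C/5% CO2; compound in DMSO 2hr; CellTiter-Glo 30min RT; luminescence read.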

Experiment [3] can be described thus: qHTS assay to identify small molecule agonists of the sonic hedgehog signaling (Shh) pathway - cell viability counter screen (AID 1259366). Also: nearly all actives have a fitted effect of over 50% in size. Also: potency is read from the fitted curve at half-maximal effect. Put shortly:
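CellTiter-Fluor fluorescence read-out, 1 hr at 37C, added after 23hr compound exposure. Cells: 3T3 Gli1-Luc, an NIH/3T3 clone with stably integrated Gli1-Luc reporter, plated 4hr before compound.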

Experiment [4] in a line: qHTS assay to identify small molecule antagonists of the sonic hedgehog signaling (Shh) pathway - cell viability counter screen (AID 1259367). Also: nearly all actives have a fitted effect of over 55% in size. An outline of the steps:
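Tox21 library chemicals were tested on a Gli1-Luc NIH/3T3 clone (2,000 cells/well) stimulated by conditioned medium; viability was quantified as fluorescence from CellTiter-Fluor reagent added at 23 hr.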

Experiment [5] can be described thus: qHTS assay to identify small molecule agonists of the sonic hedgehog signaling (Shh) pathway (AID 1259368; calls by dose curve;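 also: NIH/3T3-derived 3T3Gli1-Luc cells carrying a stable Gli1-driven firefly luciferase reporter; series mostly up to about 92 µM; nearly all actives have a fitted effect of over 15% in size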). Put shortly:
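Cells of a mouse NIH/3T3 clone stably expressing luciferase under the Gli1 transcriptional response element are exposed to test chemicals for 24 hr at 37 C. Pathway activation is detected as a rise in luminescence.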

Experiment [6] is described as follows: qHTS assay to identify small molecule antagonists of the sonic hedgehog signaling (Shh) pathway (AID 1259369; calls by dose curve; also: nearly all actives have a fitted effect of over 45% in size). An outline of the steps: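 Cells are plated and held 4hr at 37 C, compounds (DMSO) are pinned in, conditioned medium is added to stimulate the pathway, and after 24hr luciferase reagent is added for 30min before luminescence is read.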
For experiment [7], the target named is Estrogen receptor beta (Homo sapiens) (UniProt Q92731). The experiment in a line: qHTS assay to identify small molecule agonists of the estrogen receptor beta (ER-beta) signaling pathway (AID 1259377; active = well fitted activation curve with a large enough effect in the signal ratio in the repeat runs, not every such curve was filed as active; the % refers to the signal ratio). Put shortly:
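Beta-lactamase reporter readout: fluorescence of LiveBLAzer B/G FRET substrate after 2 h at room temperature, following 16 h compound treatment of ER-beta-UAS-bla HEK293T cells at 37C in 2% charcoal-stripped FBS medium.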

Experiment [8] shares this target. The experiment can be described thus: qHTS assay to identify small molecule antagonists of the estrogen receptor beta (ER-beta) signaling pathway (AID 1259378; active = well fitted inhibition curve with a large enough effect in the signal ratio in the repeat runs, not every such curve was filed as active; the % refers to the signal ratio). Put shortly: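 ER-beta-UAS-bla HEK293T cells in 2% charcoal-stripped FBS medium treated with compound plus 1nM final 17-beta-estradiol for 16 hr at 37C. Beta-lactamase reporter read by FRET substrate fluorescence after 2 hours at room temperature.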

Experiment [9] can be described thus: qHTS assay to identify small molecule agonists of the androgen receptor (AR) signaling pathway in the presence of an antagonist - cell viability counter screen (AID 1259379). Also: nearly all actives have a fitted effect of over 25% in size. Also: potency is read from the fitted curve at half-maximal effect. Put shortly: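 Cytotoxicity is assessed by CellTiter-Fluor in MDA-kb2 cells carrying an MMTV-driven luciferase reporter. Cells receive 3.0uM nilutamide plus compounds at 15 concentrations and incubate 16 hr at 37C without CO2 before fluorescence reading.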

Experiment [10] is described as follows: qHTS assay to identify small molecule agonists of the estrogen receptor beta (ER-beta) signaling pathway - cell viability counter screen (AID 1259380). Also: nearly all actives have a fitted effect of over 30% in size. Put shortly: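 Cytotoxicity is measured in parallel with the reporter screen: after 16 hr compound exposure at 37C and a 2 hr LiveBLAzer step, CellTiter-Glo is added to the same ER-beta-UAS-bla HEK293T wells and luminescence read after 30 min.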

The record followed here is PubChem BioAssay (Tox21).

Structures are written as SMILES. Unmarked numbers belong to inactive results. Inconclusive results are not listed. Activity calls are given as the source filed them. Unless noted, calls follow the shape of the dose curve; as a rule, active = well fitted curve in the direction sought with a large enough effect in the repeat runs; inconclusive = weak or mixed curves; inactive = no such curve, though single readings can be large; an effect the other way counts as inactive or inconclusive.

Estrogen receptor beta (Homo sapiens), sequence (Q92731 whole entry, looked up): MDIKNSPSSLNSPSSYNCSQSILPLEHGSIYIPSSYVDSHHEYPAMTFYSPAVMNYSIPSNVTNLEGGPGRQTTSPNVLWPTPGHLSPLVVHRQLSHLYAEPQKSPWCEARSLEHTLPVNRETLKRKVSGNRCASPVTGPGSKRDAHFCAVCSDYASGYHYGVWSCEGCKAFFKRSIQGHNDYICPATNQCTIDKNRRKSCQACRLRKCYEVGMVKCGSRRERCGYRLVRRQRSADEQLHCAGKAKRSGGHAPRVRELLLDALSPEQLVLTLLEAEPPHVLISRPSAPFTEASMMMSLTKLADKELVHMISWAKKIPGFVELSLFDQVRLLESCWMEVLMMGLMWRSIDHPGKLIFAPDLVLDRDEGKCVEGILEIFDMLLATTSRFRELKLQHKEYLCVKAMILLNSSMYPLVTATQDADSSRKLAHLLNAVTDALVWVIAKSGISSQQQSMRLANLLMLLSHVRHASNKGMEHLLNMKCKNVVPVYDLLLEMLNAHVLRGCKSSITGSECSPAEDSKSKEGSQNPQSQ

As for `CC(=O)N1CCN(c2ccc(O)cc2)CC1`, the Potency result in experiment [1], in experiment [3], in experiment [4], in experiment [6], in experiment [7] and in experiment [9] was “inactive” each time. Also, the call in experiment [2], in experiment [5], in experiment [8] and in experiment [10] was inactive.

Turning to `CCN(Cc1cccc(S(=O)(=O)O)c1)c1ccccc1`, the Potency result in experiment [1], in experiment [3], in [4], in experiment [6], in experiment [7] and in experiment [9] was “inactive” throughout. Besides, the outcome in [2], in [5], in experiment [8] and in experiment [10] was inactive.

On to `O=C(O)c1ccc(OCCN2CCCCC2)cc1`, for which the Potency result in experiment [1], in experiment [3], in experiment [4], in experiment [6], in [7] and in experiment [9] was “inactive” in each case. In addition, the compound was called inactive in experiment [2], in [5], in [8] and in experiment [10].

In the case of `Cc1ccccc1OCC1CO1` (stereo unspecified), the Potency entry in experiment [1], in [3], in experiment [4], in experiment [6] and in [7] was “inactive” each time. The compound was called inactive in experiment [2], in [5], in experiment [8] and in [10].

With `COc1ccc(N=Nc2cc(C)c(N=Nc3ccc(S(=O)(=O)O)cc3)cc2OC)cc1`, the Potency result in experiment [1], in experiment [4], in experiment [6] and in experiment [7] was “inactive” in each case. Also, the call in [2], in experiment [5] and in experiment [10] was inactive. The Potency in experiment [3] was 54.5 µM (active); in [9] it was 48.6 µM (active).

For `C=CCOCC(CO)(COCC=C)COCC=C`, the Potency result in experiment [1], in experiment [3], in experiment [4], in experiment [6], in [7] and in experiment [9] was “inactive” throughout. For the same compound, the compound was called inactive in experiment [2] and in experiment [5].

`FC(F)(F)/C(=N\OCC1OCCO1)c1ccc(Cl)cc1`: the Potency result in experiment [1], in experiment [3], in [4], in [6], in experiment [7] and in experiment [9] was “inactive” throughout. The compound was called inactive in [2], in experiment [5] and in experiment [10].

Take `O=S(=O)(O)CCO`: the Potency result in [1], in [3], in experiment [4], in [6] and in experiment [9] was “inactive” in each case. Also, the outcome in [2], in experiment [5] and in experiment [8] was inactive.

As for `C[C@H]1O[C@H](O[C@H]2[C@H](O)[C@@H](O)[C@@H](O[C@H]3[C@H](O)[C@@H](O)[C@H](O)O[C@@H]3CO)O[C@@H]2CO)[C@H](O)[C@@H](O)[C@@H]1N[C@H]1C=C(CO)[C@@H](O)[C@H](O)[C@H]1O`, the Potency result in experiment [1], in experiment [3], in [4], in experiment [6] and in experiment [9] was “inactive” in each case. Moreover, the compound was called inactive in experiment [2], in [5] and in experiment [8].

Take `Cc1ccc2c(c1)c1c3n2CCNC3CCC1` (stereo unspecified): the Potency entry in experiment [1], in experiment [3], in [4], in [6], in [7] and in [9] was “inactive” throughout. Further, the call in experiment [2] and in experiment [5] was inactive.

Take `COc1cc2c(Nc3ccc(Br)cc3F)ncnc2cc1OCC1CCN(C)CC1`: the Potency entry in experiment [1], in experiment [3], in experiment [4], in experiment [6] and in [7] was “inactive” throughout. Besides, the compound was classed as inactive in experiment [2], in experiment [5], in experiment [8] and in [10].

Regarding `O=S(=O)(O)SSS(=O)(=O)O`, the Potency result in experiment [1], in experiment [3], in [4], in experiment [6] and in experiment [7] was “inactive” in each case. Also, the call in experiment [2], in experiment [5] and in experiment [10] was inactive.

With `C=CCOc1c(Br)cc(Br)cc1Br`, the Potency result in experiment [1], in [3], in experiment [4], in experiment [6], in experiment [7] and in [9] was “inactive” throughout. Also, the outcome in experiment [2], in [5] and in experiment [10] was inactive.

On to `CC(C)CCC(=O)CCC(C)C`, for which the Potency entry in experiment [1], in [3], in [4], in experiment [6] and in experiment [7] was “inactive” in each case. Besides, the result in [2], in experiment [5] and in experiment [10] was inactive.

`CC(=O)OCCCc1ccccc1`: the Potency entry in experiment [1], in experiment [3], in experiment [4], in [6] and in experiment [7] was “inactive” each time. Also, the call in experiment [2], in [5] and in [10] was inactive.

Take `CCOC(=O)OCC/C(SC(=O)OCC)=C(\C)N(C=O)Cc1cnc(C)nc1N`: the Potency entry in experiment [1], in experiment [3], in [4], in experiment [6], in experiment [7] and in [9] was “inactive” in each case. The call in [2], in experiment [5] and in experiment [10] was inactive.

For `CCCCOC(=O)C(C)OC(=O)CCC` (stereo unspecified), the Potency entry in experiment [1], in experiment [3], in experiment [4], in experiment [6], in experiment [7] and in experiment [9] was “inactive” throughout. For the same compound, the compound was called inactive in experiment [2], in experiment [5] and in [10].

Turning to `CC(C)COC(=O)COc1ccc(Cl)cc1Cl`, the Potency entry in [1], in [3], in experiment [4], in [6], in experiment [7] and in [9] was “inactive” throughout. Moreover, the compound was called inactive in experiment [2], in experiment [5] and in experiment [10].

Take `CC(C)C(=O)c1ccccc1`: the Potency result in experiment [1], in [3], in [4], in [6], in experiment [7] and in experiment [9] was “inactive” each time. Also, the compound was called inactive in [2], in [5] and in [10].

As for `Nc1cc(S(=O)(=O)O)ccc1S(=O)(=O)O`, the Potency entry in experiment [1], in experiment [3], in [4], in experiment [6], in experiment [7] and in [9] was “inactive” throughout. Also, the compound was called inactive in experiment [2], in [5], in experiment [8] and in [10].

Take `CCCCCN(CCCOC)C(=O)C(CCC(=O)O)NC(=O)c1ccc(Cl)c(Cl)c1` (stereo unspecified): the Potency result in [1], in experiment [3], in experiment [4], in experiment [6] and in experiment [7] was “inactive” each time. Further, the compound was classed as inactive in experiment [2], in experiment [5], in experiment [8] and in experiment [10].

Consider `CNC(=O)NC`, for which the Potency entry in experiment [1], in experiment [3], in [4], in experiment [6], in experiment [7] and in experiment [9] was “inactive” throughout. For the same compound, the compound was classed as inactive in experiment [2], in [5], in experiment [8] and in experiment [10].

With `CC(=O)c1ccc2c(c1)CCCC2`, the Potency entry in experiment [1], in [3], in [4], in experiment [6], in experiment [7] and in experiment [9] was “inactive” in each case. Besides, the compound was classed as inactive in experiment [2], in experiment [5], in [8] and in [10].

As for `CCCCCC1CCCC(=O)O1` (stereo unspecified), the Potency entry in experiment [1], in experiment [3], in experiment [4], in [6], in experiment [7] and in experiment [9] was “inactive” each time. Moreover, the compound was classed as inactive in [2], in [5] and in [10].

Take `O=c1[nH]c(=O)c2ccccc2o1`: the Potency entry in [1], in [3], in experiment [4], in experiment [6] and in experiment [7] was “inactive” in each case. The call in [2], in experiment [5] and in experiment [10] was inactive.

For the compound `CCN(CC)C(=O)C1CN2CCc3cc(OC)c(OC)cc3C2CC1OC(C)=O` (stereo unspecified), the Potency entry in experiment [1], in [3], in experiment [4], in [6] and in experiment [9] was “inactive” throughout. For the same compound, the compound was classed as inactive in [2], in [5] and in experiment [10].
